From PubChem
Hits are enriched below; roughly 0.9% of the tested compounds scored in any of these assays.
TAR Tat displ: HIV-1 TAR-Tat binding disruption | HIV-1 TAR RNA, Tat peptide displacement FRET; hits give high values | z-score (no concentration beside the values) | 100,000 compounds, 0.6% hits | AID 1259389; active = z-score of 3 or more in at least 2 runs
CDC25B-CDK2 inh: human CDC25B-CDK2/CyclinA binding inhibition | 94,000 compounds, 0.72% hits | z-score (test concentration not listed) | HTRF CDC25B-CDK2/CyclinA binding, anti-His/anti-Flag; hits give high values | P30305+P24941; in the data active = z-score above about 3.2
An asterisk follows results filed as active; · = no result shown; ! = not confirmed by another sample.

SMILES	TAR Tat displ	CDC25B-CDK2 inh
O=C(CCCn1c(=O)c2cccn2c2ccccc21)NCCCN1CCCC1	2.1	·
Cc1nn(-c2ccc(N3CCCC3)nn2)c(C)c1CCC(=O)NCc1cccs1	0.58	·
Cc1ccc(S(=O)(=O)Nc2ccc(O)c3ncccc23)cc1	0.89	15*
CC(C)OC(=O)C(C(=O)C(F)(F)F)c1cc(NS(=O)(=O)c2ccc(Br)cc2)c2ccccc2c1O (stereo not drawn)	·	19*
CCOc1ccc(C2CC(=O)N3CN(c4ccc(OCC)cc4)CSC3=C2C#N)cc1 (stereo not drawn)	0.45	2.1
O=C(COc1ccc(Br)cc1)Nc1ccc(-n2cnnn2)cc1	2.1	-0.52
N#Cc1ccc(-c2cc(C(=O)O)c3c(ccc4ccccc43)n2)cc1	·	12*
COC(=O)CC(C(=O)OC)P(=O)(O)CN(C)S(C)(=O)=O (stereo not drawn)	·	4.5*
Cc1ccc(Nc2ncnc3ccccc23)cc1C	·	11*!
N#CC1=C2SCN(CCN3CCOCC3)CN2C(=O)CC1c1ccc(F)cc1 (stereo not drawn)	1.7	0.4
COc1ccc(OC)c(C2CC(=O)N3CN(C4CCCCC4)CSC3=C2C#N)c1 (stereo not drawn)	-0.96	5.3*
Cc1ccnc(Nc2nc(-c3ccc(O)cc3)cs2)c1	0.86	0.67
O=C(c1noc2c1COc1ccccc1-2)N1CCCc2ccccc21	0.45	-1.2
O=C1c2ccccc2C(Nc2cccnc2)N1c1ccccn1 (stereo not drawn)	-0.14	9.9*
Cn1c(=O)c2c(-c3ccc(Br)cc3)n(-c3ccc4c(c3)nc(CO)n4C)cc2n(C)c1=O	1.7	15*
Cc1cc(C)c(S(=O)(=O)Nc2ccc(O)cc2)c(C)c1	0.57	-0.75
CCOC(=O)N1CCN(c2ccc([N+](=O)[O-])s2)CC1	5.2*	·
CCN(CC)c1ccc(NS(=O)(=O)c2ccc(-c3ccc(=O)[nH]n3)o2)c(C)c1	-3.3	·
Cc1cc(-c2ccc(=O)[nH]n2)cc(S(=O)(=O)N2CCN(c3ccccc3)CC2)c1C	1.9	·
CC1SCC(=NOC(=O)Nc2ccc(Cl)cc2)CS1 (stereo not drawn)	·	-1.5
CC(C)CCNC(=O)CSc1nc(-c2ccco2)nc2cc(=O)[nH]n12	-0.12	·
COc1cc(/C=C/C(=O)CC(=O)/C=C/c2ccc(O)c(OC)c2)ccc1O	15*	·
CCN1/C(=C/C2=CC(=O)CC(C)(C)C2)Sc2ccccc21	-15	-2.1
CS(=O)(=O)CCC(C(=O)N1CCCC1)N1Cc2ccccc2C1=O (stereo not drawn)	1.2	·
NC(=O)c1nc(Nc2ccccc2)sc1NC(=O)Cc1cccs1	-0.59	·
SMILES	TAR Tat displ	CDC25B-CDK2 inh
O=C(Nc1nnc(-c2ccco2)s1)C(=O)c1c[nH]c2ccccc12	17*	-2.1
Cc1ccc(-c2nnc3sc(/C=C/c4ccco4)nn23)cc1	20*	14*
COc1ccc(C(=O)NC(=S)Nc2ccc(O)c(-c3nc4cc(C)c(C)cc4o3)c2)cc1OC	·	-3.5
Cc1ccc(NC(=O)Nc2nnc(CC(=O)Nc3ccccc3)s2)cc1	·	0.1
CC(=O)NCCNC(=O)c1ccc2c(=O)[nH]c3c(C(=O)NC4CCCC4)sc(=S)n3c2c1	16	·
Cn1nc(C(=O)Nc2ccc(Cl)cc2)c2c1-c1ccccc1SC2	1	-0.54
Cc1nn(-c2ccccc2)c2sc(C(=O)Nc3ccc4c(c3)OCO4)cc12	0.78	·
Oc1cccc(-c2nc(-c3cccs3)c(-c3cccs3)[nH]2)c1	-3.2	19*
COc1cccc(C(=O)Nc2n[nH]c3ccccc23)c1	·	5.2*
O=C(CSc1n[nH]c(-c2ccco2)n1)c1c[nH]c2ccccc12	2.5	-1.5
N#CC1=C2SCN(CCc3ccccc3)CN2C(=O)CC1c1ccc(F)cc1 (stereo not drawn)	1.1	-0.26
Cc1nc(-c2cccs2)c(CC(=O)N2CCCC2)s1	-0.62	-1.3
O=C(Nc1cccc(Cl)c1)N1CCCC(CN2CCc3ccccc3C2)C1 (stereo not drawn)	-1.9	·
CCc1cc(Nc2ccccc2)n2ncnc2n1	1.8	-1.7
O=C(NCc1ccc(Cl)cc1)c1nn2c(C(F)(F)F)cc(-c3ccco3)nc2c1Cl	-5	1.3
Cc1ccc(C)c(Cn2cccc2CNC(=O)NC2CCCC2)c1	0.85	·
O=C(Nc1ccc(Cl)c(Cl)c1)Nn1cnnc1	·	18*
Oc1c(CN2CCOCC2)ccc2cccnc12	0.41	1.3
CCc1ccc(N2CSC3=C(C#N)C(c4cccs4)CC(=O)N3C2)cc1 (stereo not drawn)	-1.8	6.2*
C=CCNC(=O)Nc1ccc2snnc2c1	2.1	10*
COc1ccc(Nc2nc(C)c3ncn(-c4ccc(OC)cc4)c3n2)cc1	-0.05	-0.8
CCOc1cc(C2C3=C(CCCC3=O)NC3=C2C(=O)CCC3)cc(Cl)c1O	0.23	16*
CC(=O)N1N=C(CSc2nc(C)cc(C)n2)OC1/C(C)=C/c1ccccc1 (stereo not drawn)	4.2*	·
Cc1ccccc1N1C(N)=NC(N)=NC1(C)C	·	-0.13
Clc1ccc(-c2noc3ncnc(Nc4ccc5c(c4)OCCO5)c23)cc1	0.07	0.21
SMILES	TAR Tat displ	CDC25B-CDK2 inh
CCN(CC)C(=O)c1sc(NC(=O)c2cc(-c3ccc(C)o3)nc3ccccc23)c(C(N)=O)c1C	8.5*	0.85
COc1ccc(-c2cc3c4c(C)n(Cc5ccccc5)c(C)c4c(C)nn3c2)cc1	-0.42	-1.8
O=C(O)c1ccc2c(c1)C1C=CCC1C(c1cccc(F)c1)N2 (stereo not drawn)	9.3*	0.43
CNC(=O)C1CCN(c2ccc(Cl)cc2)C1=O (stereo not drawn)	0.48	·
Cc1ccccc1NC(=O)Nc1sc2nc3n(c(=O)c2c1C)CCC(C)CC3 (stereo not drawn)	0.07	12*
c1cc(CNc2ccc3c(c2)OCO3)ccn1	0.91	0.08
COc1ccc(CN2CSC3=C(C#N)C(c4cccc(OC)c4)CC(=O)N3C2)cc1 (stereo not drawn)	-0.14	7.6*
Cc1ccc(-c2onc(C)c2C)cc1S(=O)(=O)Nc1ccc(Br)cc1F	0.55	·
CC(=O)Nc1ccc(S(=O)(=O)Nc2cc(Cl)cc(Cl)c2)cc1	·	0.39
O=C(CCc1nc2sc3c(c2c(=O)[nH]1)CCCCC3)N1CCN(c2ccc(F)cc2)CC1	-0.48	·
OCCNc1ncnc2onc(-c3ccc(F)cc3)c12	-0.56	·
C=CC(=C)CC(NC)c1ccccc1 (stereo not drawn)	0.37	16*
O=C(CN1C(=O)c2ccccc2S1(=O)=O)Nc1ccc(N2CCCC2)cc1	15*	11*
Cc1ccc([C@H]2C(C#N)=C(N)Oc3cc(C)oc(=O)c32)o1	·	-0.62
CCc1ccccc1NC1=NS(=O)(=O)C(c2cccc(Cl)c2)=C1C	-0.24	-1.6
Cn1c(=O)c2c(-c3ccccc3Br)n(-c3ccccc3N)cc2n(C)c1=O	2.5	0.87
O=C(O)c1cc(-c2ccco2)nc2ccc(Br)cc12	6.4*	·
CC1Sc2ccc(S(=O)(=O)N(Cc3ccccc3)C(C)C)cc2NC1=O (stereo not drawn)	1.4	·
CCOC(=O)C1CCCN(c2cc(NCCCC(=O)O)c3c4c(onc24)-c2ccccc2C3=O)C1 (stereo not drawn)	21*	11*
COc1ccccc1-c1cc(C(=O)O)c2ccccc2n1	-3.6	-0.81
Cc1cc2c3c(c1)C1C=CCC1C(C(=O)O)N3CC1CC=CC21 (stereo not drawn)	·	-1.2
C=CCNc1nc(NCCC)c2cnn(C)c2n1	0.72	·
COc1ccc(S(=O)(=O)N2CCn3c(nc4ccccc43)C2)cc1	0.29	-1.1
